Measured values taken from PubChem BioAssay (NCI).
Compounds without any hit were thinned out: in the full panel of roughly 83,000, 20% have a hit.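 For each line, cells grew in 96-well plates with the test compound present at a single concentration for 48 hours.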 Activity calls are given as the source filed them. Rule for the calls: active = growth percent below 10; inactive = the rest.

Key:
Assay in all cases: NCI-60 one-dose screen, 48 h (100 = growth as untreated, 0 = no growth, -100 = all killed)
SR leukemia = conditions: 10 µM unless noted
RPMI-8226 leukemia = conditions: 10 µM
OVCAR-8 ovarian = conditions: 10 µM unless noted
OVCAR-5 ovarian = conditions: 10 µM unless noted
OVCAR-4 ovarian = conditions: 10 µM unless noted
SK-OV-3 ovarian = conditions: 10 µM
IGROV1 ovarian = conditions: 10 µM unless noted
OVCAR-3 ovarian = conditions: 10 µM unless noted
HS 578T breast = conditions: 10 µM unless noted
NCI/ADR-RES ovarian = conditions: 10 µM unless noted
T-47D breast = conditions: 10 µM
BT-549 breast = conditions: 10 µM unless noted
MDA-MB-435 melanoma = conditions: 10 µM unless noted
SW-620 colon = conditions: 10 µM unless noted
MCF7 breast = conditions: 10 µM unless noted
HCT-116 colon = conditions: 10 µM unless noted
HCC-2998 colon = conditions: 10 µM unless noted
KM12 colon = conditions: 10 µM unless noted

Measured: growth

Cc1cc(Cl)c2c(Cl)ccc(Cl)c2n1
inactive: SR leukemia 91.9% | RPMI-8226 leukemia 107% | OVCAR-8 ovarian 103% | OVCAR-5 ovarian 101% | OVCAR-4 ovarian 128% | SK-OV-3 ovarian 97.7% | IGROV1 ovarian 111% | OVCAR-3 ovarian 105% | HS 578T breast 119% | NCI/ADR-RES ovarian 114% | T-47D breast 103% | BT-549 breast 100% | MDA-MB-435 melanoma 102% | SW-620 colon 114% | MCF7 breast 99.3% | HCT-116 colon 100% | HCC-2998 colon 116% | KM12 colon 108%

COc1ccc(C(=O)C2=CC(=O)C(=O)C2)cc1OC
inactive: SR leukemia 94.3% | RPMI-8226 leukemia 98.7% | OVCAR-8 ovarian 113% | OVCAR-5 ovarian 98.2% | OVCAR-4 ovarian 109% | SK-OV-3 ovarian 104% | IGROV1 ovarian 99.3% | OVCAR-3 ovarian 108% | HS 578T breast 110% | NCI/ADR-RES ovarian 99.5% | T-47D breast 99.7% | BT-549 breast 93.8% | MDA-MB-435 melanoma 106% | SW-620 colon 107% | MCF7 breast 95.9% | HCT-116 colon 103% | HCC-2998 colon 108% | KM12 colon 106%

Cn1c(=O)c2c(-c3ccccc3F)n(-c3ccc4c(c3)OCO4)cc2n(C)c1=O
inactive: SR leukemia 68.1% | RPMI-8226 leukemia 52.9% | OVCAR-8 ovarian 99.1% | OVCAR-5 ovarian 98.6% | OVCAR-4 ovarian 104% | SK-OV-3 ovarian 110% | IGROV1 ovarian 101% | OVCAR-3 ovarian 114% | HS 578T breast 88.2% | NCI/ADR-RES ovarian 95.8% | T-47D breast 81.3% | BT-549 breast 95.1% | MDA-MB-435 melanoma 88.6% | SW-620 colon 102% | MCF7 breast 94.5% | HCT-116 colon 85.8% | HCC-2998 colon 92.2% | KM12 colon 102%

O=[N+]([O-])c1ccc(O)c2ncccc12
inactive: SR leukemia 21.5% | RPMI-8226 leukemia 52.4% | OVCAR-8 ovarian 25.3% | OVCAR-5 ovarian 89.8% | OVCAR-4 ovarian 33.8% | SK-OV-3 ovarian 75.2% | IGROV1 ovarian 29.1% | OVCAR-3 ovarian 11.1% | HS 578T breast 74.2% | NCI/ADR-RES ovarian 22.9% | T-47D breast 30.4% | BT-549 breast 55.2% | MDA-MB-435 melanoma 43.8% | SW-620 colon 32.6% | MCF7 breast 35.2% | HCT-116 colon 17.1% | HCC-2998 colon 51.6% | KM12 colon 35.5%

CS(=O)(=O)Nc1cccc(C(=O)NCc2ccc(N3CCOCC3)cc2)c1
inactive: SR leukemia 93.3% | RPMI-8226 leukemia 99.7% | OVCAR-8 ovarian 104% | OVCAR-5 ovarian 107% | OVCAR-4 ovarian 107% | SK-OV-3 ovarian 107% | IGROV1 ovarian 114% | OVCAR-3 ovarian 108% | HS 578T breast 104% | NCI/ADR-RES ovarian 111% | T-47D breast 95.4% | BT-549 breast 95.6% | MDA-MB-435 melanoma 105% | SW-620 colon 108% | MCF7 breast 99% | HCT-116 colon 101% | HCC-2998 colon 106% | KM12 colon 97.1%

CC(=O)Nc1ccccc1-c1n[nH]c(=O)[nH]c1=O
inactive: SR leukemia 107% | RPMI-8226 leukemia 103% | OVCAR-8 ovarian 106% | OVCAR-5 ovarian 96.4% | OVCAR-4 ovarian 93.6% | SK-OV-3 ovarian 99.1% | IGROV1 ovarian 104% | OVCAR-3 ovarian 113% | HS 578T breast 77.9% | NCI/ADR-RES ovarian 102% | T-47D breast 97.5% | BT-549 breast 112% | MDA-MB-435 melanoma 97.9% | SW-620 colon 96.4% | MCF7 breast 101% | HCT-116 colon 104% | HCC-2998 colon 116% | KM12 colon 105%

CC(C)(C)[Si](C)(C)OC1[C@@H](COC(N)=O)O[C@@H](n2cnc3c(N)ncnc32)[C@H]1O[Si](C)(C)C(C)(C)C (stereo partly drawn)
active: SR leukemia -31.8%
inactive: RPMI-8226 leukemia 21.6% | OVCAR-8 ovarian 84.9% | OVCAR-5 ovarian 99.2% | OVCAR-4 ovarian 96.2% | SK-OV-3 ovarian 91.7% | IGROV1 ovarian 113% | OVCAR-3 ovarian 75.6% | HS 578T breast 88.5% | NCI/ADR-RES ovarian 87.4% | T-47D breast 84.4% | BT-549 breast 106% | MDA-MB-435 melanoma 74.6% | SW-620 colon 100% | MCF7 breast 78.6% | HCT-116 colon 90.1% | HCC-2998 colon 107% | KM12 colon 76%

CCN(c1ccc(C(=O)N2CCN(c3ccccc3)CC2)cc1)S(C)(=O)=O
inactive: SR leukemia 90.2% | RPMI-8226 leukemia 102% | OVCAR-8 ovarian 103% | OVCAR-5 ovarian 109% | OVCAR-4 ovarian 107% | SK-OV-3 ovarian 106% | IGROV1 ovarian 107% | OVCAR-3 ovarian 106% | HS 578T breast 105% | NCI/ADR-RES ovarian 108% | T-47D breast 93.2% | BT-549 breast 108% | MDA-MB-435 melanoma 106% | SW-620 colon 108% | MCF7 breast 95.9% | HCT-116 colon 101% | HCC-2998 colon 102% | KM12 colon 101%

O/N=C/c1cccs1
inactive: SR leukemia 96.8% | RPMI-8226 leukemia 112% | OVCAR-8 ovarian 98.3% | OVCAR-5 ovarian 100% | OVCAR-4 ovarian 115% | SK-OV-3 ovarian 118% | IGROV1 ovarian 108% | OVCAR-3 ovarian 119% | HS 578T breast 116% | NCI/ADR-RES ovarian 121% | T-47D breast 111% | BT-549 breast 112% | MDA-MB-435 melanoma 99.8% | SW-620 colon 104% | MCF7 breast 99.2% | HCT-116 colon 102% | HCC-2998 colon 111% | KM12 colon 110%

O=C(CCc1nnc2sc(-c3ccccc3)nn12)c1nc2ccccc2[nH]1
inactive: SR leukemia 69.6% | RPMI-8226 leukemia 83% | OVCAR-8 ovarian 97.2% | OVCAR-5 ovarian 116% | OVCAR-4 ovarian 98.7% | SK-OV-3 ovarian 107% | IGROV1 ovarian 96.8% | OVCAR-3 ovarian 116% | HS 578T breast 102% | NCI/ADR-RES ovarian 92.5% | T-47D breast 80.3% | BT-549 breast 98.4% | MDA-MB-435 melanoma 94.8% | SW-620 colon 123% | MCF7 breast 87% | HCT-116 colon 72.2% | HCC-2998 colon 104% | KM12 colon 100%

COc1ccc(S(=O)(=O)ON=C2C=C(C)C(=O)C(C)=C2)cc1
inactive: SR leukemia 31.8% | RPMI-8226 leukemia 35.1% | OVCAR-8 ovarian 93.1% | OVCAR-5 ovarian 103% | OVCAR-4 ovarian 55.4% | SK-OV-3 ovarian 66.9% | IGROV1 ovarian 95% | OVCAR-3 ovarian 68.5% | HS 578T breast 101% | NCI/ADR-RES ovarian 98.5% | T-47D breast 40.3% | BT-549 breast 97.7% | MDA-MB-435 melanoma 18.1% | SW-620 colon 60.7% | MCF7 breast 64% | HCT-116 colon 44.9% | HCC-2998 colon 112% | KM12 colon 97.6%

Cc1ccc(C2SCC(=O)N2NC(=O)c2[nH]c3ccc(F)cc3c2-c2ccccc2)cc1 (stereo not drawn)
inactive: SR leukemia 76.1% | RPMI-8226 leukemia 86.7% | OVCAR-8 ovarian 92.1% | OVCAR-5 ovarian 99.9% | OVCAR-4 ovarian 79.7% | SK-OV-3 ovarian 107% | IGROV1 ovarian 88.4% | OVCAR-3 ovarian 92% | HS 578T breast 95.3% | NCI/ADR-RES ovarian 92% | T-47D breast 91.3% | BT-549 breast 93.2% | MDA-MB-435 melanoma 96.3% | SW-620 colon 102% | MCF7 breast 93.1% | HCT-116 colon 80.1% | HCC-2998 colon 70.2% | KM12 colon 96.1%

CCCCCCCCCCCC(=O)[O][Sn]([CH2]CCC)([CH2]CCC)[CH2]CCC
active: SR leukemia -42.7% | RPMI-8226 leukemia -34% | OVCAR-8 ovarian -81.4% | OVCAR-5 ovarian -96.9% | OVCAR-4 ovarian -98.5% | SK-OV-3 ovarian -100% | IGROV1 ovarian -77.1% | OVCAR-3 ovarian -97.5% | HS 578T breast -20.2% | NCI/ADR-RES ovarian -80.5% | T-47D breast -89.9% | BT-549 breast -100% | MDA-MB-435 melanoma -91.6% | SW-620 colon -43.2% | MCF7 breast -88.2% | HCT-116 colon -100% | HCC-2998 colon -92.2% | KM12 colon -91.4%

Cn1cc(C(=O)NCCC(=N)N)cc1NC(=O)CN=C(N)N
inactive: SR leukemia 104% | RPMI-8226 leukemia 110% | OVCAR-8 ovarian 106% | OVCAR-5 ovarian 88.9% | OVCAR-4 ovarian 105% | SK-OV-3 ovarian 110% | IGROV1 ovarian 106% | OVCAR-3 ovarian 112% | HS 578T breast 92.4% | NCI/ADR-RES ovarian 94.2% | T-47D breast 110% | BT-549 breast 99.9% | MDA-MB-435 melanoma 111% | SW-620 colon 106% | MCF7 breast 111% | HCT-116 colon 92.6% | HCC-2998 colon 88.6% | KM12 colon 104%

COc1ccc(C2CC(c3cc(OC)c(OC)c(OC)c3)=NN2c2ccc(S(N)(=O)=O)cc2)cc1 (stereo not drawn)
inactive: SR leukemia 33.2% | OVCAR-8 ovarian 61.9% | OVCAR-5 ovarian 92.3% | OVCAR-4 ovarian 69.9% | SK-OV-3 ovarian 88.3% | IGROV1 ovarian 73.9% | OVCAR-3 ovarian 77.5% | HS 578T breast 66.7% | NCI/ADR-RES ovarian 55.4% | T-47D breast 55.9% | BT-549 breast 83.9% | MDA-MB-435 melanoma 66.2% | SW-620 colon 67.9% | MCF7 breast 57% | HCT-116 colon 48.2% | HCC-2998 colon 79.7% | KM12 colon 63.5%
active: RPMI-8226 leukemia 4.35%

CN([N-]C(=O)CC(=O)[N-]N(C)C(=S)c1ccccc1)C(=S)c1ccccc1.[Cu+2]
active: SR leukemia -17.7% | RPMI-8226 leukemia -13.7% | OVCAR-8 ovarian -39.1% | OVCAR-5 ovarian -53.4% | OVCAR-4 ovarian -98.4% | SK-OV-3 ovarian -99.1% | IGROV1 ovarian -93.2% | OVCAR-3 ovarian -85.7% | HS 578T breast -12.3% | NCI/ADR-RES ovarian -3.82% | T-47D breast -52.7% | BT-549 breast -73% | MDA-MB-435 melanoma -83.9% | SW-620 colon -67.4% | MCF7 breast -48.3% | HCT-116 colon -12.4% | HCC-2998 colon -94.2% | KM12 colon -74.8%
